Screens (PubChem BioAssay)
Cardio protect = cardioprotection against H2O2-induced cell death, primary screen, uHTS, H9c2 cells, ATPLite luminescence; H9c2 cardiomyocytes, H2O2 injury protection, 2 h; protection from H2O2 cell death, % at 20 µM; 360,000 compounds, 0.63% hits; AID 588492, 2011;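 active = compounds giving at least 50% protection of heart cells from peroxide-induced death in the single-dose screen, raw or plate-pattern-corrected value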
697 NFkB inh = inhibitors of PMA/ionomycin-induced NF-kB reporter, 697 cells, primary screen, B-cell NF-kB inhibitor project, cell-based, luminescence, uHTS. 330,000 compounds, 0.33% hits. inhibition, % at 4 µM. 697 B-cell NF-kB luciferase reporter, 16 h; in the data active = inhibition above about 35%
Jurkat NFkB inh = inhibitors of induced NF-kB luciferase reporter, primary screen, TCR NF-kB activation inhibitor project, cell-based, luminescence, uHTS | Jurkat, PMA/ionomycin-induced NF-kB luciferase reporter | 330,000 compounds, 0.53% hits | inhibition, % at 4 µM; in the data active = inhibition above about 50%
NR2F2 inh = NR2F2 transcriptional activity inhibitors, primary screen, cell-based, luciferase reporter, HEK293T, luminescence. AID 686940, 2013. HEK293T NGFI-A luciferase reporter. COUP transcription factor 2 (Homo sapiens), P24468. 370,000 compounds, 0.7% hits. inhibition, % at 8.6 µM;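 active = inhibition above a per-plate cutoff, mean inhibition of test wells between control levels plus 3 SD, cut at about 38% in these data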;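 also: cells cotransfected with COUP-TFII expression vector driving the NGFI-A reporter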
Target sequence (P24468 whole entry, looked up): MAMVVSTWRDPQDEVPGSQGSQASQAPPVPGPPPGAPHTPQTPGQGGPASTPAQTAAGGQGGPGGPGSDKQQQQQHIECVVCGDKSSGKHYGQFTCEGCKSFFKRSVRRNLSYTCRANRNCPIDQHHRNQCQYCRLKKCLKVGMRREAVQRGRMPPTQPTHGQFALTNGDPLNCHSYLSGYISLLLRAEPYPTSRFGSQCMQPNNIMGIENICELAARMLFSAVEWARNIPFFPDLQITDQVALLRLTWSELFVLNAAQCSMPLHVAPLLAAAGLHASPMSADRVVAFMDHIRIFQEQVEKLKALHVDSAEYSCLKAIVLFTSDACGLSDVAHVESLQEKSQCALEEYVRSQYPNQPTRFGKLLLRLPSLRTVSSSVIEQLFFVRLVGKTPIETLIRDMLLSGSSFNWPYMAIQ
H9c2 TAG inh = inhibitors of triacylglycerol accumulation, primary screen, cell-based, uHTS, fluorescence, H9c2 | inhibition, % at 12.5 µM | 230,000 compounds, 0.66% hits | H9c2 cells, Nile Red lipid (TAG) fluorescence; cells loaded with 200 µM oleic acid;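 active = pattern-corrected inhibition of lipid staining of at least 50% with the nuclear-stain viability signal not falling by more than 50%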
Gli-Sufu antag = Gli-Sufu pathway antagonists, primary screen, luciferase luminescence, Sufu-KO-LIGHT cells, uHTS | AID 588413, 2011 | inhibition, % at 5 µM | 340,000 compounds, 0.74% hits | Sufu-KO-LIGHT fibroblasts, Gli luciferase reporter luminescence;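 active = inhibition above about 55%, limit read from the data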
Gal4-VP16 ctr = Gal4-VP16 luciferase reporter inhibitors, counter-screen for COUP-TFII antagonist project, cell-based, luminescence, HEK293. 2,500 compounds, 25% hits. inhibition, % at 8.5 µM. shares compounds with NR2F2 inh. AID 687007, 2013; in the data active = inhibition above about 13%
COUP-TFII conf = NR2F2 transcriptional activity inhibitors, confirmation, cell-based, luciferase reporter, HEK293, triplicate; 2,500 compounds, 45% hits; HEK293 NGFI-A luciferase reporter, luminescence; AID 687008, 2013; shares compounds with NR2F2 inh; inhibition, % at 8.5 µM;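 active = mean inhibition over three repeats above a set limit taken from the earlier primary screen, cut at about 38% in these data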
Large screens that a line does not name were inactive (follow-up assays come after a bar, where shown). The list is not random: actives were taken first. Their share in the collection is about 2.6%.

OC(CNc1ncnc2sccc12)c1ccccc1 (stereo not drawn)	NR2F2 inh 39.7 (no result: H9c2 TAG inh) | Gal4-VP16 ctr inactive | COUP-TFII conf inactive
Cc1ccc(N(C)C)cc1	none (no result: Cardio protect, 697 NFkB inh, Jurkat NFkB inh, H9c2 TAG inh, Gli-Sufu antag)
C[n+]1c2n(c3ccccc31)N=C(c1ccc(Br)cc1)CS2	NR2F2 inh 48.5, Gli-Sufu antag 67.8 | Gal4-VP16 ctr 19.8 | COUP-TFII conf 50.9
COC(=O)C1=C(C)N(C)C(=NCc2ccccc2)NC1c1ccc(F)cc1 (stereo not drawn)	none (no result: Cardio protect, 697 NFkB inh, Jurkat NFkB inh, H9c2 TAG inh, Gli-Sufu antag)
CCN(CC)c1ccc(NC(=O)CSc2nnc(SCc3ccc(Cl)cc3)s2)cc1	none (no result: Cardio protect, 697 NFkB inh, Jurkat NFkB inh, H9c2 TAG inh, Gli-Sufu antag)
CCOC(=O)CC[C@H]1CC[C@]2(CCCN(C(=O)C3CCCC3)C2)O1	none (no result: Cardio protect, 697 NFkB inh, Jurkat NFkB inh, H9c2 TAG inh, Gli-Sufu antag)
COC1C(O)CCC2(CO2)C1C1(C)OC1CC=C(C)C (stereo not drawn)	none (no result: Cardio protect, 697 NFkB inh, Jurkat NFkB inh, H9c2 TAG inh, Gli-Sufu antag)
COC(=O)C1=C(C)N(Cc2ccccc2C(F)(F)F)C(=NCc2cccc(C(F)(F)F)c2)NC1c1ccc(F)cc1 (stereo not drawn)	none (no result: Cardio protect, 697 NFkB inh, Jurkat NFkB inh, H9c2 TAG inh, Gli-Sufu antag)
CCN(CC)S(=O)(=O)c1ccc(Cl)c(NC(=O)COC(=O)c2cccn2C)c1	NR2F2 inh 38.5 | Gal4-VP16 ctr inactive | COUP-TFII conf inactive
Cc1c(C(C)NC(=O)c2cc(COc3cccc4cnccc34)on2)cnn1C (stereo not drawn)	NR2F2 inh 55.5 (no result: H9c2 TAG inh) | Gal4-VP16 ctr inactive | COUP-TFII conf 41.8
CCCCCCC(=O)N(O)C1CC(=O)N(c2ccc(Cl)cc2)C1=O (stereo not drawn)	NR2F2 inh 52.4 | Gal4-VP16 ctr inactive | COUP-TFII conf 38.8
COc1cc(C2CC(=O)c3c([nH]c(C(=O)OCCOC(C)C)c3C)C2)cc(OC)c1OC (stereo not drawn)	NR2F2 inh 75.6 | Gal4-VP16 ctr inactive | COUP-TFII conf inactive
Cc1sc(NC(=O)CCCC(=O)O)c(C(N)=O)c1-c1ccccc1	NR2F2 inh 59.9 | Gal4-VP16 ctr 46.7 | COUP-TFII conf inactive
Cc1ccc(OCC(=O)c2cc(C)n(Cc3cccs3)c2C)c([N+](=O)[O-])n1	NR2F2 inh 61.3 | Gal4-VP16 ctr inactive | COUP-TFII conf inactive
CCOc1ccc(/C=C2\SC(=S)N(CCC(=O)Nc3ccccc3C(=O)O)C2=O)cc1	none (no result: H9c2 TAG inh)
S=C(NCC1(c2ccccc2)CCCC1)Nc1ccccc1	NR2F2 inh 41.8 (no result: H9c2 TAG inh) | Gal4-VP16 ctr inactive | COUP-TFII conf inactive
COc1ccc(CC(N)c2csc(NC(=O)Nc3ccccc3C(C)(C)C)n2)cc1 (stereo not drawn)	none (no result: 697 NFkB inh, Jurkat NFkB inh, Gli-Sufu antag)
N#C/C(=C\Nc1ccc2cn[nH]c2c1)c1nc(-c2ccccc2)cs1	none (no result: 697 NFkB inh, Jurkat NFkB inh)
Cc1ccc(NC(=O)NNC(=O)CSC2CCc3ccccc32)c(C)c1 (stereo not drawn)	none (no result: Cardio protect, 697 NFkB inh, Jurkat NFkB inh, H9c2 TAG inh, Gli-Sufu antag)
O=C(Nc1nonc1NC(=O)c1cccs1)c1cccs1	NR2F2 inh 49.3 | Gal4-VP16 ctr inactive | COUP-TFII conf inactive
COc1ccc(NC(=O)N2CCN(c3nc(-c4cccc(OC)c4)cs3)CC2)cc1	NR2F2 inh 40.1 (no result: H9c2 TAG inh) | Gal4-VP16 ctr inactive | COUP-TFII conf inactive
NC(=O)c1c(N)[nH]c(C(=O)c2ccccc2)c1-c1ccccc1C(F)(F)F	none (no result: Cardio protect, 697 NFkB inh, Jurkat NFkB inh, H9c2 TAG inh, Gli-Sufu antag)
CN(CCOC(=O)c1cc2ccccc2o1)C1CN(Cc2cn(Cc3ccc([N+](=O)[O-])cc3)nn2)S(=O)(=O)C1 (stereo not drawn)	none (no result: Cardio protect, 697 NFkB inh, Jurkat NFkB inh, H9c2 TAG inh, Gli-Sufu antag)
COC(=O)c1cc2ccsc2n1Cc1nc(-c2ccc(OC)cc2)oc1C	none (no result: H9c2 TAG inh)
CCc1ccc(CNCC(=O)N2CCC3(CC2)OCCO3)s1	none (no result: Cardio protect, 697 NFkB inh, Jurkat NFkB inh, H9c2 TAG inh, Gli-Sufu antag)
O=C(CN1C(=O)C2(OCCCO2)c2ccccc21)NCc1ccccc1Cl	none (no result: Cardio protect, 697 NFkB inh, Jurkat NFkB inh, H9c2 TAG inh, Gli-Sufu antag)
C[C@@H]1CCCN1c1cccc2c1S(=O)(=O)N(C1CC1)CCCO2	none (no result: Cardio protect, 697 NFkB inh, Jurkat NFkB inh, H9c2 TAG inh, Gli-Sufu antag)
Cc1ccc(/C=N/Nc2ccc(C(=O)O)cc2)s1	NR2F2 inh 40.5 | Gal4-VP16 ctr inactive | COUP-TFII conf inactive
O=C(COC(=O)CCc1c[nH]c2ccccc12)Nc1ccccc1	NR2F2 inh 63.1 | Gal4-VP16 ctr inactive | COUP-TFII conf inactive
NNC(=O)c1csc(COc2cc(Cl)cc(Cl)c2)n1	none
CC(C)c1ccc(NC2CCCN(C(=O)c3n[nH]c4c3CCC4)C2)cc1 (stereo not drawn)	NR2F2 inh 38.0 (no result: H9c2 TAG inh) | Gal4-VP16 ctr inactive | COUP-TFII conf inactive
c1csc(CNc2ncnc3sccc23)c1	NR2F2 inh 63.3 (no result: H9c2 TAG inh) | Gal4-VP16 ctr inactive | COUP-TFII conf 46.4
COc1ccc(CNc2ncnc3sccc23)cc1OC	NR2F2 inh 48.3 (no result: H9c2 TAG inh) | Gal4-VP16 ctr inactive | COUP-TFII conf inactive
CC1OC2CC(=O)OC2C2=C1C(=O)c1c(O)cccc1C2=O (stereo not drawn)	NR2F2 inh 107.5 (no result: 697 NFkB inh, Jurkat NFkB inh, H9c2 TAG inh, Gli-Sufu antag) | Gal4-VP16 ctr 97.2 | COUP-TFII conf 110.4
N#CC(C#N)=C(Nc1ccc(F)cc1)SCc1cccc(Br)c1	NR2F2 inh 52.2, Gli-Sufu antag 64.4 (no result: 697 NFkB inh, Jurkat NFkB inh, H9c2 TAG inh) | Gal4-VP16 ctr inactive | COUP-TFII conf 38.3
COc1ccc(CCN2C(=O)CSC2=Nc2ccc(C(C)C)cc2)cc1OC	NR2F2 inh 63.6 | Gal4-VP16 ctr 14.5 | COUP-TFII conf 61.6
COc1ccc2cc3cc(C(=O)Nc4ccc(F)cc4)sc3nc2c1	none (no result: Cardio protect, 697 NFkB inh, Jurkat NFkB inh, H9c2 TAG inh, Gli-Sufu antag)
Nc1[nH]c(C(=O)c2ccccc2)c(-c2ccccn2)c1C(=O)c1c[nH]c2ccccc12	none (no result: Cardio protect, 697 NFkB inh, Jurkat NFkB inh, H9c2 TAG inh, Gli-Sufu antag)
CC(C)C[C@H]1CNC(=S)N1CC1CCCN1C[C@H](CC(C)C)N1C[C@H](Cc2ccccc2)N(CC2CCCCCC2)C1=S (stereo partly drawn)	none (no result: 697 NFkB inh, Jurkat NFkB inh)
O=C(CSc1ccc(-c2cccc([N+](=O)[O-])c2)nn1)N1CCCCCC1	none
CCOCCOC(=O)c1[nH]c2c(c1C)C(=O)CC(c1ccc(OC)c(OC)c1)C2 (stereo not drawn)	NR2F2 inh 46.1 (no result: H9c2 TAG inh) | Gal4-VP16 ctr inactive | COUP-TFII conf inactive
O=C(Nc1cccc(S(=O)(=O)c2cccc(NC(=O)c3ccco3)c2)c1)c1ccco1	NR2F2 inh 70.2 | Gal4-VP16 ctr inactive | COUP-TFII conf inactive
O=C(CCn1nnc(-c2cccs2)n1)N1CCOCC1	none (no result: Cardio protect, 697 NFkB inh, Jurkat NFkB inh, H9c2 TAG inh, Gli-Sufu antag)
O=C(NCc1cccnc1)c1c[nH]c2cc3c(cc2c1=O)OCCO3	NR2F2 inh 39.4 | Gal4-VP16 ctr inactive | COUP-TFII conf inactive
